PubChem BioAssay AID686978 (National Center for Advancing Translational Sciences (NCATS), 2013)
About 64,000 (15%) of roughly 420,000 compounds were called active. About 27% were inconclusive and are not listed. Only a sample is shown. Values without a mark were called inactive. Calls come from the whole dose curve; as a rule, active = well fitted inhibition curve with a large enough effect; inconclusive = small, poorly fitted or top-dose-only effect; inactive = flat fitted curve, though single readings scatter.

assay: qHTS for Inhibitors of human tyrosyl-DNA phosphodiesterase 1 (TDP1): qHTS in cells in absence of CPT; conditions: DT40 Tdp1-/- hTDP1 cells, no CPT, ATP luminescence, 48 h; activity change, negative = growth inhibition: at 46.2 µM (top of the series); note: nearly all actives have a fitted effect of over 55% in size
Procedure, shortened: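 DT40 Tdp1-/-;hTDP1 cells, no CPT (DMSO vehicle only), 400 cells/well; compounds pin-transferred; ≥48 hr, 37 °C; CellTiter-Glo 30 min RT dark, luminescence read.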
% is set by controls: 0 for no effect and ±100 for the full control effect; potency is the fitted concentration of half-maximal effect.

Q: With COC(=O)[C@H](Cc1ccccc1)NC(=O)Nc1ccc(S(N)(=O)=O)cc1 as the compound, how does the “activity change, negative = growth inhibition” value read?
A: 0.589%

Q: With CCOC(=O)[C@]12CCC=C1N(Cc1ccco1)C(=O)[C@H](CC(=O)NCc1cccc(C(F)(F)F)c1)C2 as the compound, how does the Potency read?
A: 25.9 µM (active)

Q: Which “activity change, negative = growth inhibition” value does the source give for CC(=C/c1ccccc1)/C=N/NC(=O)c1cc(C)oc1C here?
A: -18.6%

Q: Which Potency does the source give for COc1ccc(CCNC(=O)c2ccc(-n3c(C)cc4c3CCCC4)cc2)cc1OC here?
A: 18.4 µM (active)

Q: Which “activity change, negative = growth inhibition” value does the source give for O=C(NC1CCCCC1)C1c2ccccc2C(=O)N1Cc1ccco1 (stereo not given) here?
A: 3.48%

Q: Which “activity change, negative = growth inhibition” value does the source give for O=C(Nc1ccccc1Br)c1cc(CN2CCCC2)on1 here?
A: -15%

Q: For CCCCC(=O)NC(c1ccc(OC)c(OC)c1)c1ccc2cccnc2c1O (stereo not given), which Potency is on record?
A: 3.26 µM (active)

Q: For O=C(Nc1ccc2cn[nH]c2c1)c1ccc(S(=O)(=O)N2CCOCC2)cc1, which “activity change, negative = growth inhibition” value is on record?
A: -19.1%

Q: For CC(C)CCN1CCN(C/C=C/c2ccco2)CC1CCO (stereo not given), which “activity change, negative = growth inhibition” value is on record?
A: 7.71%

Q: Which “activity change, negative = growth inhibition” value does the source give for CCC(=O)Nc1ccc2c(c1)nc(CCN1CCN(c3ccccn3)CC1)n2C here?
A: -5.94%

Q: For O=C(CCN1C(=O)C2C3C=CC(C3)C2C1=O)Oc1ccc2ccccc2c1 (stereo not given), which “activity change, negative = growth inhibition” value is on record?
A: -4.21%

Q: With COc1cc(/C=C(/NC(=O)c2ccccc2)C(=O)Nc2cccc(O)c2)c([N+](=O)[O-])cc1OC as the compound, how does the “activity change, negative = growth inhibition” value read?
A: 5.97%

Q: With Cc1cc(-c2nc(C)c(-c3nnc(SCC(=O)Nc4ccccc4)n3C)s2)no1 as the compound, how does the “activity change, negative = growth inhibition” value read?
A: 4.42%

Q: Which “activity change, negative = growth inhibition” value does the source give for CC(=O)Nc1nc2c(s1)C(=O)NCC(C)(C)C2 here?
A: 5.92%

Q: For COc1ccc(C(=O)NCc2ccc(C)cc2)cc1S(=O)(=O)N1CCCC1, which “activity change, negative = growth inhibition” value is on record?
A: 0.964%

Q: For COc1ccc(Cl)cc1NC(=O)CCN1CCOCC1, which “activity change, negative = growth inhibition” value is on record?
A: -5.12%

Q: Which Potency does the source give for O=C(NCc1ccc(F)cc1)c1cc(C2CCCCN2C(=O)C2CCCCC2)on1 (stereo not given) here?
A: 23.1 µM (active)

Q: For CN(c1ccccc1)S(=O)(=O)c1ccc(C(=O)N2CCN(c3ccccc3Cl)CC2)cc1, which Potency is on record?
A: 20.6 µM (active)

Q: Which “activity change, negative = growth inhibition” value does the source give for COc1ccc(-c2nc(N)sc2C2(O)C(=O)Nc3c(Br)cc(F)cc32)cc1OC (stereo not given) here?
A: -1.91%

Q: With CC(C)(C)N1C(=O)c2c(C(=O)OCc3ccccc3)[nH]c(-c3ccccc3)c2C1=O as the compound, how does the “activity change, negative = growth inhibition” value read?
A: -7.09%

Q: Which “activity change, negative = growth inhibition” value does the source give for O=C(N/N=C/c1ccc2c(c1)OCO2)c1ccc(Cn2cc([N+](=O)[O-])cn2)o1 here?
A: -19.9%

Q: Which Potency does the source give for CC1CCCC(NC(=O)c2cc(S(=O)(=O)N3CCCCC3)ccc2Cl)C1C (stereo not given) here?
A: 25.9 µM (active)

Q: For Cc1cccc(C(=O)NNC(=O)c2cccc([N+](=O)[O-])c2)c1, which “activity change, negative = growth inhibition” value is on record?
A: 5.26%

Q: With C/C(=N/NC(=O)c1cc(Cl)ccc1O)C12CC3CC(CC(C3)C1)C2 as the compound, how does the “activity change, negative = growth inhibition” value read?
A: -1.21%

Q: For CCOc1ccc(S(=O)(=O)NCC2CCCO2)cc1 (stereo not given), which “activity change, negative = growth inhibition” value is on record?
A: -16%

Q: With Cc1ccc2nsnc2c1S(=O)(=O)N1CCCC1C(=O)O (stereo not given) as the compound, how does the “activity change, negative = growth inhibition” value read?
A: -2.15%

Q: With O=S(=O)(Oc1ccccc1C(=S)N1CCOCC1)c1ccc(Cl)cc1 as the compound, how does the “activity change, negative = growth inhibition” value read?
A: -24.6%

Q: Which “activity change, negative = growth inhibition” value does the source give for COc1ccc(CCNC(=O)C(=O)NCC2OCCN2S(=O)(=O)c2ccc(F)cc2)cc1OC (stereo not given) here?
A: -16.9%

Q: For CCCCn1c(N)c(N(CC(C)C)C(=O)c2cccc(S(=O)(=O)N3CC(C)OC(C)C3)c2)c(=O)[nH]c1=O (stereo not given), which “activity change, negative = growth inhibition” value is on record?
A: -3.62%

Q: Which “activity change, negative = growth inhibition” value does the source give for O=S(=O)(Nc1cccc(Oc2ccc(Cl)cc2)n1)c1ccc(F)cc1 here?
A: 1.53%

Q: With Cc1ccc(N(C(=O)c2snc(C(N)=O)c2N)C(C(=O)NCC2CCCO2)c2c[nH]c3ccccc23)cc1 (stereo not given) as the compound, how does the Potency read?
A: 4.11 µM (active)

Q: With Cc1ccccc1C(=O)NC(=S)Nc1ccc(N2CCN(C(=O)c3ccccc3)CC2)cc1 as the compound, how does the Potency read?
A: 10.3 µM (active)

Q: Which “activity change, negative = growth inhibition” value does the source give for CCCNC(=O)N1CCN(C(=O)NCCC)CC1 here?
A: 4.59%

Q: With COc1ccc(-c2nc3ccccc3n2CCC(C)C)cc1OC as the compound, how does the Potency read?
A: 25.9 µM (active)

Q: For CC1CCC(NC(=O)CNC(=O)c2ccc3ccccc3c2)CC1 (stereo not given), which “activity change, negative = growth inhibition” value is on record?
A: -29.2%

Q: With O=C(Nc1nnc(COc2ccccc2)s1)Nc1ccccc1F as the compound, how does the “activity change, negative = growth inhibition” value read?
A: -18.9%

Q: For O=C(COC(=O)Cn1cnc2ccccc2c1=O)NCc1ccccc1Cl, which “activity change, negative = growth inhibition” value is on record?
A: 2.41%

Q: With CC1CCCC(NC(=O)CSc2nccn2C)C1C (stereo not given) as the compound, how does the “activity change, negative = growth inhibition” value read?
A: -6.17%

Q: Which “activity change, negative = growth inhibition” value does the source give for COc1ccc(-c2nc(SCC(=O)N3CCOCC3)n[nH]2)cc1 here?
A: 9.09%

Q: Which “activity change, negative = growth inhibition” value does the source give for COC(=O)C(C)Sc1ccc2nnc(-c3cccc(F)c3)n2n1 (stereo not given) here?
A: -17.7%

Q: With COc1ccc(-c2ocnc2C(=O)Nc2ccc3c(c2)CCC3)cc1 as the compound, how does the “activity change, negative = growth inhibition” value read?
A: -22.7%

Q: For CCC(=O)Nc1ccc(C(=O)Nc2cc(C)on2)cc1, which “activity change, negative = growth inhibition” value is on record?
A: 2.69%

Q: Which “activity change, negative = growth inhibition” value does the source give for O=C(c1ccc2c(c1)OCO2)N1CCOCC1 here?
A: 0.596%

Q: Which “activity change, negative = growth inhibition” value does the source give for CN1C(=O)/C(=C/C=C2\SCCN2C)OC1=S here?
A: -19.2%

Q: For CN(CCc1ccccc1)c1ccc([N+](=O)[O-])cn1, which “activity change, negative = growth inhibition” value is on record?
A: 5.85%
